The list is not random: actives were taken first. Their share in the collection is about 7.3%.
NPC1 prom act – qHTS Assay for NPC1 Promoter Activators; Potency, µM (series often up to 9.22 µM), for the others: top-dose activation, actives largely listed as activators; AID 485313, 2010; hit rate 2.4% among 320,000; Huh7 NPC1 promoter luciferase reporter, 24 h; further: % of control where 0% means no effect; nearly all actives have a fitted effect of over 60% in size
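Compounds in DMSO were transferred onto Huh7 NPC1-luciferase reporter cells pre-incubated 2 h; after 24 h at 37 °C, Amplite reagent was dispensed and luminescence recorded 10 min later.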
Rab9 promoter act – qHTS Assay for Rab9 Promoter Activators; Huh7 Rab9 promoter-luciferase reporter, luminescence, 24 h; Potency, µM (highest dose often 9.22 µM), without a hit: top-dose activation, negative = inhibition, most hits filed as activators; hit rate 2.8% among 320,000; AID 485297, 2010; further: % of control where 0% means no effect; nearly all actives have a fitted effect of over 60% in size
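Promoter activation is measured as luciferase luminescence in Huh7 cells stably transfected with a Rab9 promoter–luciferase construct, following 24 h compound exposure at 37 °C and 10 min reagent incubation at ambient temperature.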
SMN2 splice enh – qHTS Assay for Enhancers of SMN2 Splice Variant Expression; HEK293 SMN2-luciferase splicing reporter, luminescence, 30-36 h; Potency, µM (series often up to 46.1 µM), for inactives: top-dose activity change, positive = activation, usual class: activators; hit rate 2.8% among 210,000; further: % of control where 0% means no effect; nearly all actives have a fitted effect of over 55% in size
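HEK293 cells carry an SMN2 […]–luciferase reporter in which exon 7 inclusion puts luciferase in frame. Cells were plated 10-12 h before compound addition, then incubated 30-36 h at 37C. ONE-Glo luminescence was read; sodium butyrate at 4.5 mM final served as control.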
KinaseGlo FLuc – Counterscreen for Luciferase (Kinase-Glo TM) Inhibition | hit rate 0.28% among 200,000 | Potency, µM (titrated, usually from 38.3 µM), inactives show top-dose activity change, negative = inhibition, usual class: inhibitors | Luciferin 4-monooxygenase (Photuris pensylvanica), Q27757 | Kinase-Glo luciferase, ATP luminescence, 8 min; further: on the % scale 0 is the no-effect control and ±100 the full control effect; nearly all actives have a fitted effect of over 60% in size
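Inhibition of Kinase-Glo luciferase light generation was assessed at 10 uM ATP in pH 7.2 imidazole buffer, with luminescence measured after eight minutes at ambient temperature.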
FLuc counter – qHTS profiling assay for firefly luciferase inhibitor/activator using purifed enzyme and Km concentrations of substrates (counterscreen for miR-21 project). purified FLuc, Km substrates, luminescence inhibition. Potency, µM (doses to about 57.5 µM), without a hit: at the top dose activity change, negative = inhibition, usual class: inhibitors. Luciferin 4-monooxygenase (Photinus pyralis), P08659. hit rate 6.9% among 360,000;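 further: plate controls were vehicle for no effect and reference inhibitor for full effect; nearly all actives have a fitted effect of over 55% in size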
Target sequence (P08659 whole entry, looked up): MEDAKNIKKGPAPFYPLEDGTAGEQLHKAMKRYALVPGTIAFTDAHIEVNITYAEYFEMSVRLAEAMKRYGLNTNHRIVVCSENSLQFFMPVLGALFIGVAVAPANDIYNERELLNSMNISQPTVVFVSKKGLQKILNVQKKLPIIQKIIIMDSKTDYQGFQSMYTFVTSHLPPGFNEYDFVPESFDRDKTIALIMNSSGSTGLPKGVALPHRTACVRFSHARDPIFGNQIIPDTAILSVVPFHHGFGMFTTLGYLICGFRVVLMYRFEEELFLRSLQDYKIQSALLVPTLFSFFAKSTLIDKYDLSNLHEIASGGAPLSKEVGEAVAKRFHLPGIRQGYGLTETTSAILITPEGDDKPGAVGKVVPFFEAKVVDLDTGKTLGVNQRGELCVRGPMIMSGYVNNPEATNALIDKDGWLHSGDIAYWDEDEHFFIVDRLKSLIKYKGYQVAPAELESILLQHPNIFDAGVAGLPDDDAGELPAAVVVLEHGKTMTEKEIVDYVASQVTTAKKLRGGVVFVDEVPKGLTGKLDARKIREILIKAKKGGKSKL
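Purified P. pyralis luciferase (10nM final) with 10uM D-luciferin and 10uM ATP (Km levels) in 50mM Tris acetate pH 7.5, 10mM Mg acetate, 0.01% Tween-20, 0.05% BSA; qHTS 6-point titration, ~60 µM downward; luminescence read.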
* = called active by the depositor; ? = inconclusive; . = not tested or not shown; [ ] = another dose, or the depositor's remark. The call rests on the fitted dose curve; in most records, active means well fitted curve in the direction sought with a large enough effect; inconclusive means small, poorly fitted or top-dose-only effect, or another doubt; inactive means no such curve, though single readings can be large; an effect the other way counts as inactive or inconclusive. Potency means the concentration at half of the fitted maximal effect.

SMILES	NPC1 prom act	Rab9 promoter act	SMN2 splice enh	KinaseGlo FLuc	FLuc counter
O=C(N/N=C/c1ccc(O)cc1)c1cc(-c2ccccc2)nc2ccccc12	0.4%	6.1%	.	.	5.36µM*
COc1ccc(CCNC(=O)C2c3ccccc3C(=O)N2Cc2ccccc2)cc1OC (centres undefined)	.	.	.	.	-4.9%
Cc1ccccc1Nc1nc2ccccc2s1	3.55µM*	2.51µM*	11.2µM*	-7.4%	4.78µM*
O=c1c(-c2cnn(-c3ccccc3)c2)coc2cc(O)ccc12	2.82µM*	1.78µM*	.	.	5.36µM*
COc1ccc(C)cc1NC(=O)CN1C(=O)CCc2cc(S(=O)(=O)N3CCOCC3)ccc21	.	.	.	.	-2.5%
CCOC(=O)C1(C(C)C)Oc2ccccc2C(c2ccc(OC)cc2)=C1C(=O)OC (centres undefined)	.	.	.	0.8%[39.9 µM]	.
C[C@H](CCC(=O)O)[C@H]1CC[C@]2(C)[C@@H]3C(=O)C[C@H]4C(C)(C)[C@@H](O)CC[C@]4(C)[C@H]3C(=O)C[C@@]12C	.	.	2.5%[9.22 µM]	-2.0%[7.66 µM]	.
O=C(OCC(=O)N1CCc2ccccc2C1)c1cccs1	-1.7%	-4.3%	28.5%	-4.8%	10.7µM*
O=C(N/N=C/c1ccccn1)c1cc(-c2ccc3ccccc3c2)n[nH]1	-2.3%	-3.6%	3.9%	-3.2%	7.57µM*
Cc1ccc2nc(=O)c(NNc3ccccc3)cnc2c1	?	?	17.8µM*	1.5%	?
COc1cc(CN(C(=O)COc2ccc(F)cc2)c2ccccn2)cc(OC)c1OC	.	.	.	.	-1.2%
Cc1ccc2cc(NC(=O)Cc3ccccc3)ccc2n1	1.41µM*	2µM*	.	.	3.38µM*
O=C(CSc1nc2ccccc2c(=O)n1NC(=O)c1ccccc1)c1ccccc1	?	3.55µM*	?	-8.5%	12µM*
Cc1cc(NC(=O)CSc2ncc(C(=O)Nc3ccc(C)c(C)c3)c(=O)n2C)no1	.	.	.	.	-2.1%
COc1ccccc1-c1noc(-c2ccccc2C(=O)NCc2ccco2)n1	-4.3%	-4.2%	-8.1%	-11.6%	19µM*
COc1ccc(-n2nc(C(=O)N3CCN(c4ccc(F)cc4)CC3)c3ccccc3c2=O)c(OC)c1	9.3%	0.8%	-5.4%	3.9%	6.2%
Nc1nnc(-c2cccc([N+](=O)[O-])c2)o1	-4.2%	1.2%	.	.	-3.2%
O=S(=O)(c1ccc2[nH]c3c(c2c1)CCCC3)N1CCN(c2cccc(C(F)(F)F)c2)CC1	.	.	.	.	2.4%
CCOc1ccccc1NC(=O)c1cn(C2CCCC2)c(=O)c2c1c1ccccc1n2C	.	.	.	.	0.5%
CC(=O)Nc1nonc1-c1nnc(SCC(=O)Nc2ccccc2Cl)n1C	.	.	.	.	-4.0%
CCCCNc1nc(C)nc2c1nc(-c1ccccc1)n2C1CCN(Cc2ccccc2)C1 (centres undefined)	.	.	-10.8%	0.9%	.
COc1ccccc1NC(=S)N1CCC(c2nc3cc(C)c(C)cc3[nH]2)CC1	4.3%	21.9%	-1.4%	-1.6%	13.5µM*
Cc1noc(-c2ccc(-c3noc(-c4cccc(Cl)c4)n3)cc2)n1	.	.	.	.	-1.9%
CN(C)/C=C(\C=O)c1onc(-c2ccccc2Cl)c1C#N	-3.2%	2.0%	-5.3%	1.3%	?
Cc1ccc(OCCSc2nc3ccccc3n2CCC(=O)O)cc1C	.	.	-1.0%	.	?
SMILES	NPC1 prom act	Rab9 promoter act	SMN2 splice enh	KinaseGlo FLuc	FLuc counter
COc1ccc(C2C(=O)c3ccccc3C2=O)c(OC)c1	1.8%	-2.6%	-4.0%	3.8%	-0.8%
Cc1ccccc1CN1C(=O)C(O)(c2c[nH]c3ccccc23)c2cc(Cl)ccc21 (centres undefined)	.	.	-5.1%	.	4.7%
Cc1ccc(CNc2ccc3c(c2)OCO3)cc1	.	.	-38.6%	-18.0%	23.9µM*
COc1cn(CC(=O)Nc2cccc(C)c2)c(CN2CCCCC2)cc1=O	.	.	.	.	-1.6%
CCOC(=O)c1csc(NC(=O)COc2ccc(Cl)cc2Cl)n1	-2.1%	-7.9%	-8.5%	-4.5%	23.9µM*
COc1cc(/C=C2/C(=N)N3C(=NC2=O)SN=C3S(C)(=O)=O)ccc1OC(=O)c1ccco1	0.5%	4.8%	.	.	10.7µM*
COc1ccc(OC)c(NC(=O)c2cc3ccccc3cc2OC)c1	1.9%	6.7%	.	.	23.9µM*
O=C(Cn1c(-c2cccs2)cc2cc(Cl)ccc21)N1CCN(c2ccccc2F)CC1	.	.	.	.	-1.0%
N#Cc1ccsc1NC(=O)CCc1ccccc1	-0.4%	?	12.6µM*	-15.4%	15.1µM*
O=C(/C=C/c1cccs1)N1CCc2ccccc21	3.98µM*	3.98µM*	2.82µM*	?	0.477µM*
COc1cccc(CNC(=O)CCc2c(C)nc3c(c(C)nn3-c3ccc(C)c(C)c3)c2C)c1	.	.	-9.0%	.	-5.2%
CCOC(=O)c1ccc(NC(=O)CCC(=O)N2Cc3ccccc3Oc3ncccc32)cc1	.	.	.	.	-12.8%
COc1ccc(C(C[N+](=O)[O-])C2(c3ccc(OC)c(OC)c3)C(=O)c3ccccc3C2=O)cc1 (centres undefined)	28.4%	?	25.1µM*	-4.3%	6.01µM*
CCCOc1ccc(CNC(=O)CCCn2nc(C)c3sc4ccccc4c3c2=O)cc1	.	.	.	.	7.57µM*
O=C(c1ccc(-n2c(=O)c(=O)[nH]c3ccccc32)cc1)N1CCCN(Cc2ccccc2)CC1	.	.	.	-3.6%	.
O=C(CC(Nc1ccccc1Cl)C(=O)OCC(=O)c1cccs1)c1ccccc1 (centres undefined)	5.3%	15.1%	-7.9%	-0.5%	-18.4%
O=C(NC1(C(F)(F)F)N=C(c2ccccc2)N(Cc2ccccc2)C1=O)c1ccc(F)cc1 (centres undefined)	.	.	-4.3%	.	-10.2%
COc1cccc(-c2ncc3ccccn23)c1	3.98µM*	2.82µM*	14.1µM*	-13.9%	8.49µM*
COc1ccc(-n2nc(C(=O)NCC(=O)N3CCCC(C)C3)c3ccccc3c2=O)cc1 (centres undefined)	-24.0%	17.5%	.	.	5.36µM*
O=C(O)c1cccc(CSc2nnc(Cc3ccccc3)o2)c1	27.9%	?	15.8µM*	1.7%	19µM*
O=C(c1cc(-c2cccnc2)nc2ccccc12)N1CCCc2ccccc21	-4.1%	1.5%	-6.6%	0.6%	-19.1%
Cc1ccc(S(=O)(=O)N2CCc3cc(C(=O)NCCc4ccccc4)ccc32)cc1	.	.	23.0%	.	-6.6%
CC(=O)Nc1ccc(Oc2ccc3nc(C)[nH]c3c2)cc1	0.4%	-4.8%	-39.3%	-4.1%	-0.3%
Nc1ccc2oc(-c3cccc(Br)c3)nc2c1	1.12µM*	1.12µM*	14.1µM*	-6.5%	2.69µM*
COc1ccc(NC(=O)n2ncc3c(C)cccc32)cc1	0.0891µM*	0.1µM*	.	.	3.01µM*
SMILES	NPC1 prom act	Rab9 promoter act	SMN2 splice enh	KinaseGlo FLuc	FLuc counter
C(=C\c1nc(N2CCCCCC2)c2ccccc2n1)/c1ccccc1	-1.1%	7.4%	.	.	8.49µM*
CC1CCc2sc(C(=O)NNC(=O)c3ccncc3)cc2C1 (centres undefined)	-4.3%	2.1%	.	.	?
Cc1nc(N2CCOCC2)c2c(C(=O)N(C)c3ccccc3)c(C)oc2n1	.	.	.	.	0.7%
COc1ccc(Cl)cc1S(=O)(=O)N1CCN(Cc2cccc(F)c2)CC1	.	.	.	.	-0.5%
COC(=O)c1ccc(NC(=O)C(=O)c2cccn2C)cc1	0.398µM*	0.355µM*	0.891µM*	12.6µM*	1.9µM*
O=C(CCc1nnc(CCCCc2ccccc2)o1)N1CCCC(O)C1 (centres undefined)	-1.4%	7.6%	.	.	-15.2%
COc1cc(S(=O)(=O)n2ccnc2C(C)C)ccc1Br	.	.	13.0%	.	-15.0%
Cc1cccc(Cc2c(C)nc3nc(SCc4cccc(F)c4)nn3c2C)c1	.	.	.	.	-5.6%

Screens: PubChem, National Center for Advancing Translational Sciences (NCATS)
